The target in assay [1] is Nuclear receptor coactivator 3 (Homo sapiens) (UniProt Q9Y6Q9). In words: SRC3 coactivator transcriptional activity inhibitors, confirmation, cell-based, luminescence, quadruplicate (AID 588792;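 active means mean inhibition over 43.08%, the solvent-only control mean plus 3 SD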;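 further: 0% = DMSO treated cells and 100% = gossypol at 36 µM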). As to conditions: HEK293 GAL4-SRC3 luciferase reporter, at 3.6 µM, hits give high values.
Assay [2] relates to transactivating tegument protein VP16 (Human herpesvirus 1), Gal4-VP16 luciferase reporter. In words: VP16 transactivation inhibitors, counter-screen for SRC3 inhibitor project, cell-based, luminescence, high throughput (AID 588794; in the data active means inhibition above about 30%). As to conditions: mammalian cells, VP16-driven luciferase reporter luminescence; at 3.6 µM; hits give high values. (In general: A counterscreen serves to expose hits that act by an unwanted route or on another target.)

In assay [3] the target is Nuclear receptor coactivator 1 (Homo sapiens) (UniProt Q15788). In words: SRC1 coactivator transcriptional activity inhibitors, confirmation, cell-based, luminescence, quadruplicate (AID 588820;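 active means mean inhibition above 46.68%, the untreated control wells mean plus 3 SD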;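 further: 0% = DMSO wells and 100% = gossypol 36 µM treated wells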). As to conditions: HEK293 GAL4-SRC1 luciferase reporter, at 3.6 µM, hits give high values.
Sequence of Nuclear receptor coactivator 1 (Homo sapiens) (Q15788 whole entry, looked up, the tested form may be a part): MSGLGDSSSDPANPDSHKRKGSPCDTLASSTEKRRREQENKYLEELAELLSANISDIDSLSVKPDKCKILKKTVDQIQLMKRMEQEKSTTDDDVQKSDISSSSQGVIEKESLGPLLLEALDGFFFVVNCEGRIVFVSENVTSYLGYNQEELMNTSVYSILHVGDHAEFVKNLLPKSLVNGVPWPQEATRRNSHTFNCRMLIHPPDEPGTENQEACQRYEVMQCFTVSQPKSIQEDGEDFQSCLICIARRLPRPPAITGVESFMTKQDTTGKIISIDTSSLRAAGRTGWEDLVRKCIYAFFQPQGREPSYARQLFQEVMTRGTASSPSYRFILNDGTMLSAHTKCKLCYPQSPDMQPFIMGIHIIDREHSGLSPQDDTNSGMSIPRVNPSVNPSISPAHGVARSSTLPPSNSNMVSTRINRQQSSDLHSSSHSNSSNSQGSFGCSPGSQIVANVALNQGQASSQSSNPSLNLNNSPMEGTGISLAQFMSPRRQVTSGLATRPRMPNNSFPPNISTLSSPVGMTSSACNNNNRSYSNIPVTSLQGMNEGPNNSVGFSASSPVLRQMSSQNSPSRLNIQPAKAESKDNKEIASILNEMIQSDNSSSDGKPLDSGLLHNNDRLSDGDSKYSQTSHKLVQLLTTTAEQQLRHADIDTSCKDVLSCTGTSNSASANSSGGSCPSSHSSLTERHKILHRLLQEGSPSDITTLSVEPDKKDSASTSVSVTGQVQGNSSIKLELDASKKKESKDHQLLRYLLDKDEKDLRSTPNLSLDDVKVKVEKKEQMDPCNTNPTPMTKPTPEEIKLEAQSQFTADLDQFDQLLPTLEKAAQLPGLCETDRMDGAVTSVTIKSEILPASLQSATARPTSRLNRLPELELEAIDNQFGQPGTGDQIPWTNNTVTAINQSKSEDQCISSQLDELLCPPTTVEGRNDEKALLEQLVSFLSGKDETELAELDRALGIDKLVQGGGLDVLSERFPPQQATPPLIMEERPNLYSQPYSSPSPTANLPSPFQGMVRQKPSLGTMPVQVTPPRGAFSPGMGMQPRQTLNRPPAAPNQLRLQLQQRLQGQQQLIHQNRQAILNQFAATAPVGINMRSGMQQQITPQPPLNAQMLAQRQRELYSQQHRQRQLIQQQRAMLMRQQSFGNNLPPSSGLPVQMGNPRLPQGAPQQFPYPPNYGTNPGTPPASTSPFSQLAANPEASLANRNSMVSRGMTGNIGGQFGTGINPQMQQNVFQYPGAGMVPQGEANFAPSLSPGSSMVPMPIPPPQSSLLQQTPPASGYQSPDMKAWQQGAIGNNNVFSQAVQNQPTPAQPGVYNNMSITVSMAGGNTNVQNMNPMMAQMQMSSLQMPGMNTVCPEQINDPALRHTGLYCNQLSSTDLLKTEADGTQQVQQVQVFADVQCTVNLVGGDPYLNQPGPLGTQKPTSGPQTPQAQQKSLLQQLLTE
Assay [4] is described as follows: VP16 transactivation inhibitors, counter-screen for SRC1 inhibitor project, cell-based, luminescence, high throughput (AID 588824; in the data active means inhibition above about 25%). As to conditions: cell-based VP16 transactivation luciferase luminescence; at 3.6 µM; hits give high values.
Assay [5] in a line: StAR promoter reporter inhibitors, counter-screen for LRH-1 inverse agonist project, cell-based, luminescence, high throughput (AID 651611). As to conditions: StAR promoter luciferase reporter counterscreen, at 3.6 µM, hits give high values.
Assay [6] addresses Nuclear receptor subfamily 5 group A member 2 (Homo sapiens) (UniProt O00482). Kind of assay: LRH-1 (NR5A2) inverse agonists, retest, confirmation, cell-based, luminescence (AID 651613; in the data active means inhibition above about 42%;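 further: HEK293T cells co-transfected with LRH-1 and StAR promoter luciferase reporter; 0% = vehicle wells and 100% = parental cells lacking receptor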). As to conditions: cell-based LRH-1 luciferase reporter, inverse agonism; at 3.6 µM; hits give high values. A general note: Reporter assays use an easily measured gene product as a stand-in for the process of interest.

Assay [7] has as its target Steroidogenic factor 1 (Homo sapiens) (UniProt Q13285). In words: SF1 (NR5A1) inverse agonists, counter-screen for LRH-1 inverse agonist project, cell-based, luminescence, high throughput (AID 651614; in the data active means inhibition above about 44%;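 further: cells cotransfected with StAR promoter reporter and SF1 expression vector; 0% = vehicle on cells with receptor and 100% = vehicle on cells lacking receptor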). As to conditions: cell-based SF1 luciferase reporter, at 3.6 µM, hits give high values.
The nature of assay [8]: VP16 transactivation reporter inhibitors, counter-screen for LRH-1 inverse agonist project, cell-based, luminescence, high throughput (AID 651615; in the data active means inhibition above about 33%). As to conditions: Gal4-VP16 luciferase reporter cells, at 3.6 µM, hits give high values.

Unmarked numbers belong to inactive results. Active and inactive are the calls of the source. Unless noted, no stated cut-off is given here; in the data, active means inhibition above about 28%; inactive means the rest.

For 18 compounds, inhibition results are on record in PubChem BioAssay.

As a reminder, the inhibition is the drop in the measured response relative to a control, in per cent.

Sequence of Nuclear receptor coactivator 3 (Homo sapiens) (Q9Y6Q9 whole entry, looked up, the tested form may be a part): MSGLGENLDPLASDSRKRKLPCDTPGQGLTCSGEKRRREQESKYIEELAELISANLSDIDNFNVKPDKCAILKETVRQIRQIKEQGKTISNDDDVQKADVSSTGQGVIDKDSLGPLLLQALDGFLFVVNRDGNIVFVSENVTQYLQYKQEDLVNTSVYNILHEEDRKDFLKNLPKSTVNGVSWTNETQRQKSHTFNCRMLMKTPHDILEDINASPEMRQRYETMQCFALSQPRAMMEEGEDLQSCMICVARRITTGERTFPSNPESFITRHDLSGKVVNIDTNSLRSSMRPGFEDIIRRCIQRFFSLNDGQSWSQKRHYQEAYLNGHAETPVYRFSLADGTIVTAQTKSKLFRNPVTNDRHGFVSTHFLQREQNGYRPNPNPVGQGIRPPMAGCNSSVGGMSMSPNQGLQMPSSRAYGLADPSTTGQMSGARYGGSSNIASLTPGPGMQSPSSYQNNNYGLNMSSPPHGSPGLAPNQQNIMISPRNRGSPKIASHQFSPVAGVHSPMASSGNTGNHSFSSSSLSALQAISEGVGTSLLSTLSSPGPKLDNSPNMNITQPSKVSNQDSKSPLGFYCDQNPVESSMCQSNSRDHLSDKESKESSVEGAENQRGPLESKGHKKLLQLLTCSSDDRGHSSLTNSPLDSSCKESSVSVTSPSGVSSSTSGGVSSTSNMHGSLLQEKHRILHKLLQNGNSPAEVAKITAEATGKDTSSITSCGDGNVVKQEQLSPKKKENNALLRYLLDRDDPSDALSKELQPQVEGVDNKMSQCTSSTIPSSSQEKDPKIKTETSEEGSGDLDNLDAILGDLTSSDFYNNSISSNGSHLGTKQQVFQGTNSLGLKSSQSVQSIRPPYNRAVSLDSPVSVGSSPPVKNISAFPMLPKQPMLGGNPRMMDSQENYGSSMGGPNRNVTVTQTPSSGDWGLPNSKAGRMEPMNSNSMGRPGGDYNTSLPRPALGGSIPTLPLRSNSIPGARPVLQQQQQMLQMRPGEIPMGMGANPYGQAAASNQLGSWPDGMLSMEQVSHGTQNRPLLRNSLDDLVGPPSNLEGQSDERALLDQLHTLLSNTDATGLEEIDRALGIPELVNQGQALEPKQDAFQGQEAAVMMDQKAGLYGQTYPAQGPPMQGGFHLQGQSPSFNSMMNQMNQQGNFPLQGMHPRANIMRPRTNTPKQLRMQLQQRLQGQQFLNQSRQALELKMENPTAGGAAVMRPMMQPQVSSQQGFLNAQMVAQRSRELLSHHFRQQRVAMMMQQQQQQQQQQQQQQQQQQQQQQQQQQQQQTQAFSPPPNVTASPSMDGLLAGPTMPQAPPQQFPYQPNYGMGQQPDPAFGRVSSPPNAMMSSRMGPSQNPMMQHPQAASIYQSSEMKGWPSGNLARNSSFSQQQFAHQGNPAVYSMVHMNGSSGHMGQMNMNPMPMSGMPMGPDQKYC
Sequence of Nuclear receptor subfamily 5 group A member 2 (Homo sapiens) (O00482 whole entry, looked up): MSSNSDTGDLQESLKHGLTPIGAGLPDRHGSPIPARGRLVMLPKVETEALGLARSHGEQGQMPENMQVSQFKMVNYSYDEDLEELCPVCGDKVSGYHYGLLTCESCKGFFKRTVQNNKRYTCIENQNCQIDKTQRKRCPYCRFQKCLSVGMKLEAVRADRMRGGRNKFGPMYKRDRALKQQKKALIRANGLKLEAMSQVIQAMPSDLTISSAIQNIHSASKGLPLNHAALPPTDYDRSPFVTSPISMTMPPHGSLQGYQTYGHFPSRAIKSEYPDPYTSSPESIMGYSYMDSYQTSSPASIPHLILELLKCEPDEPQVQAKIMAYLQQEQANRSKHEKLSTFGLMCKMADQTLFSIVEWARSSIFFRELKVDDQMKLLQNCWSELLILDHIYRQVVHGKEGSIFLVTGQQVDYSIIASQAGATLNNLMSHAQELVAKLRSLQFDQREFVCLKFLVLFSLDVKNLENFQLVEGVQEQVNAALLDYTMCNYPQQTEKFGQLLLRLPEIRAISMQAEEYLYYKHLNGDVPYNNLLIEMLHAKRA
Sequence of Steroidogenic factor 1 (Homo sapiens) (Q13285 whole entry, looked up, the tested form may be a part): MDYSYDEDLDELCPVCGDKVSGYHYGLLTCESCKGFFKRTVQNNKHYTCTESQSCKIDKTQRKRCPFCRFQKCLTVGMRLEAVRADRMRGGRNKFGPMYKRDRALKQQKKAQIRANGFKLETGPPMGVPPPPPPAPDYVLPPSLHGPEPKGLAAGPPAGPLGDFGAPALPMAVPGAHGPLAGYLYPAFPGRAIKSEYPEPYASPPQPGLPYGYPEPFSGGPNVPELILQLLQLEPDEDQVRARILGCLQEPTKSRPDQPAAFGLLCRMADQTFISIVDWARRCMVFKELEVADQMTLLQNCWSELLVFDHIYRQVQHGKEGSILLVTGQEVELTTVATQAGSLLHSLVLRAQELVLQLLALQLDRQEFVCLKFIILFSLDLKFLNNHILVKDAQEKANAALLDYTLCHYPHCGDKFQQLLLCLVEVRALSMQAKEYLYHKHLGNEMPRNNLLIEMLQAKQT

`Cc1cccc2cc(-c3ccccc3)c(-c3ccccc3)c[n+]12`: the inhibition in assay [1] is 4.1%; in assay [2] it was 37% (active); in assay [3] it was 5.14%; in assay [4], 40.4% (active); in assay [5], 18.2%; in assay [6] it was 106% (active). Further, the inhibition in assay [7] is 63.2% (active); in assay [8], 81.7% (active).
`CN1OC[C@@H]2CN[C@H](c3ccc(-c4cc5ccccc5o4)cc3)C[C@@H]21`: the inhibition in assay [1] was 83.3% (active); in assay [2] it was 76.8% (active); in assay [3], 68.6% (active); in assay [4], 68.7% (active); in assay [5] it was 78.3% (active); in assay [6], 62.2% (active). In addition, the inhibition in assay [7] was 79.8% (active); in assay [8], 65.2% (active).
In the case of `COc1cccc(/C=N/Nc2ccc(C(=O)O)cc2)c1O`, the inhibition in assay [1] was 68% (active); in assay [2] it was 63.8% (active); in assay [3], 12.8%; in assay [4], 64.4% (active); in assay [5], 68.7% (active); in assay [6], 68.3% (active). Besides, the figures for the inhibition in assay [7] and in assay [8] were 73% (active) and 68.7% (active), respectively.
As to `CCCC(=O)NC(c1ccc(C)cc1)c1ccc2cccnc2c1O` (centres undefined), the inhibition in assay [1] is 73.8% (active); in assay [2], 61.9% (active); in assay [3], 61.4% (active); in assay [4], 79% (active); in assay [5], 86.1% (active); in assay [6], 103% (active). For the same compound, the inhibition was 90.8% (active) in assay [7] and 83.1% (active) in assay [8].
In the case of `Cc1ccc(S(=O)(=O)Nc2ccccc2C(=O)Nc2nc(-c3ccc(F)cc3)cs2)cc1`, the inhibition in assay [1] was 20.7%; in assay [2], 27.8%; in assay [3], 20.1%; in assay [4], 37% (active); in assay [5], 42.1% (active); in assay [6] it was 82.7% (active). For the same compound, the inhibition in assay [7] is 80.3% (active); in assay [8] it was 72.4% (active).
As to `O=C(NCc1ccco1)c1cccc(NC(=O)c2ccccc2)c1`, the inhibition was 23.4% in assay [1]; 52.9% (active) in assay [2]; 33.7% in assay [3]; 53.1% (active) in assay [4]; 58.8% (active) in assay [5]; 65.6% (active) in assay [6]. Moreover, the inhibition was 66% (active) in assay [7] and 69.5% (active) in assay [8].
With `CCOc1ccc(-n2c(-c3ccc(OC)cc3)c[n+]3c2CCCCC3)cc1`, the inhibition in assay [1] was 46.6% (active); in assay [2], 67.5% (active); in assay [3] it was 36.2%; in assay [4], 63.9% (active); in assay [5], 52.9% (active); in assay [6], 109% (active). In addition, the inhibition in assay [7] was 83.9% (active); in assay [8], 90.3% (active).
Consider `c1ccc(-c2nnc(-c3ccccn3)nc2NC2CCCCC2)cc1`, for which the inhibition in assay [1] is 70.2% (active); in assay [2], 14.8%; in assay [3], 49.1% (active); in assay [4] it was 18.8%; in assay [5], 82.6% (active); in assay [6] it was 88.9% (active). The inhibition in assay [7] was 74.7% (active); in assay [8] it was 45.4% (active).
Consider `CN(Cc1cnc2nc(N)nc(N)c2n1)c1ccc(C(=O)NC(CCC(=O)O)C(=O)O)cc1` (centres undefined), for which the inhibition in assay [1] was 66.2% (active); in assay [2], 22%; in assay [3], 52.3% (active); in assay [4], 10.5%; in assay [5], 76.1% (active); in assay [6] it was 50.5% (active). Also, the inhibition in assay [7] is 46.2% (active); in assay [8], 19.9%.
For `O=C(Nc1ccc(N2CCN(C(=O)c3ccccc3)CC2)cc1)c1ccc2c(c1)OCO2`, the inhibition in assay [1] is 36.9%; in assay [2], 66.7% (active); in assay [3], 37.4%; in assay [4], 57.1% (active); in assay [5], 50.2% (active); in assay [6] it was 64% (active). For the same compound, the values for the inhibition in assay [7] and in assay [8] were 73.8% (active) and 70.5% (active), respectively.
Take `c1ccc(-c2nn(-c3ccccc3)[n+](-c3ccccc3)n2)cc1`: the inhibition in assay [1] is 20.3%; in assay [2] it was 14.7%; in assay [3] it was -0.24%; in assay [4], 15.6%; in assay [5] it was 23.8%; in assay [6], 43.8% (active). In addition, the inhibition in assay [7] was 46% (active); in assay [8], 48.5% (active).
Turning to `Cc1ccccc1CN1CC2=C(CCN(Cc3ccccc3)C2=O)N2CCN=C12`, the inhibition in assay [1] was 47.9% (active); in assay [2], 70.7% (active); in assay [3], 53.7% (active); in assay [4], 66.9% (active); in assay [5] it was 76.9% (active); in assay [6] it was 96.3% (active). Also, the inhibition in assay [7] was 88.7% (active); in assay [8], 77.8% (active).
With `NC(=S)NN=Cc1cc(-c2cccc(N)c2)ccn1`, the inhibition in assay [1] is 77.3% (active); in assay [2] it was 53% (active); in assay [3], 64.1% (active); in assay [4], 52.2% (active); in assay [5] it was 75.3% (active); in assay [6], 93.6% (active). Also, the inhibition is 88% (active) in assay [7] and 72.4% (active) in assay [8].
As for `CCN(CC)c1ccc(C(=C2C=CC(=[N+](CC)CC)C=C2)c2ccc(N(CC)CC)cc2)cc1`, the inhibition in assay [1] is 85.3% (active); in assay [2] it was 89.9% (active); in assay [3], 60.9% (active); in assay [4], 84.3% (active); in assay [5] it was 85.6% (active); in assay [6] it was 110% (active). The inhibition in assay [7] and in assay [8] was 97.1% (active) in each case.
For `COc1ccc(NC(=O)c2cc(-c3cc(Cl)ccc3OC)n[nH]2)cc1OC`, the inhibition in assay [1] was 27.4%; in assay [2], 51.2% (active); in assay [3], 19.2%; in assay [4], 44% (active); in assay [5], 38.9% (active); in assay [6], 47.8% (active). The results for the inhibition in assay [7] and in assay [8] were 61.2% (active) and 57.8% (active), respectively.
For `Cc1cc(/C=c2/sc3nc4ccccc4n3c2=O)c(C)n1-c1ccccn1`, the inhibition in assay [1] is 89.7% (active); in assay [2], 87.8% (active); in assay [3] it was 82.9% (active); in assay [4], 81.6% (active); in assay [5], 86.4% (active); in assay [6] it was 84.2% (active). In addition, the inhibition in assay [7] is 87.4% (active); in assay [8], 78.8% (active).
In the case of `Clc1ccc(OCCN2CCN(c3ncnc4sccc34)CC2)cc1`, the inhibition was 14.2% in assay [1]; 40.4% (active) in assay [2]; -17.4% in assay [3]; 42.2% (active) in assay [4]; 34.8% (active) in assay [5]; 58.5% (active) in assay [6]. For the same compound, the inhibition in assay [7] is 50.2% (active); in assay [8], 46.7% (active).
Take `COC(C(=O)C(O)C(C)O)C1Cc2cc3cc(OC4CC(OC5CC(O)C(O)C(C)O5)C(O)C(C)O4)c(C)c(O)c3c(O)c2C(=O)C1OC1CC(OC2CC(OC3CC(O)C(OC)C(C)O3)C(O)C(C)O2)C(O)C(C)O1` (centres undefined): the inhibition is 93.6% (active) in assay [1]; 93.9% (active) in assay [2]; 78% (active) in assay [3]; 92.2% (active) in assay [4]; 93.6% (active) in assay [5]; 109% (active) in assay [6]. For the same compound, the inhibition was 97.2% (active) in assay [7] and 99.4% (active) in assay [8].
